Experimental data published in PubChem BioAssay (NCATS).
Records with an inconclusive call do not appear. The source made the active and inactive calls. Unless noted, calls come from the whole dose curve.

What was measured:
[1] = qHTS for Inhibitors of the Functional Ribonucleoprotein Complex (vRNP) of Lassa (LASV) Arenavirus: LASV Primary Screen - GLuc reporter signal (AID 1347082; calls by dose curve; tested in HEK293 reporter line; note: nearly all actives have a fitted effect of over 60% in size; for activity change, negative = inhibition: series mostly up to about 57 µM)
[2] = qHTS for Inhibitors of the Functional Ribonucleoprotein Complex (vRNP) of Lassa (LASV) Arenavirus: Viability assay - alamar blue signal for LASV Primary Screen (AID 1347083; calls by dose curve; tested in HEK293 reporter line; note: nearly all actives have a fitted effect of over 80% in size; for activity change, negative = reduced viability: series mostly up to about 57 µM)
[3] = qHTS for Inhibitors of the Functional Ribonucleoprotein Complex (vRNP) of Lymphocytic Choriomeningitis Arenaviruses (LCMV): Viability assay - alamar blue signal for LCMV Primary Screen (AID 1347085; calls by dose curve; tested in HEK293 reporter line; note: nearly all actives have a fitted effect of over 80% in size; for activity change, negative = lower viability: series mostly up to about 57 µM)
[4] = biological target: Nucleoprotein (Lymphocytic choriomeningitis virus (strain Armstrong)) (UniProt P09992); experiment: qHTS for Inhibitors of the Functional Ribonucleoprotein Complex (vRNP) of Lymphocytic Choriomeningitis Arenaviruses (LCMV): LCMV Primary Screen - GLuc reporter signal (AID 1347086); note: nearly all actives have a fitted effect of over 70% in size; for activity change, negative = inhibition: series mostly up to about 57 µM
% is set by controls: 0 for no effect and ±100 for the full control effect; potency is the fitted concentration of half-maximal effect.

Chain of Nucleoprotein (Lymphocytic choriomeningitis virus (strain Armstrong)) (P09992 whole entry, looked up): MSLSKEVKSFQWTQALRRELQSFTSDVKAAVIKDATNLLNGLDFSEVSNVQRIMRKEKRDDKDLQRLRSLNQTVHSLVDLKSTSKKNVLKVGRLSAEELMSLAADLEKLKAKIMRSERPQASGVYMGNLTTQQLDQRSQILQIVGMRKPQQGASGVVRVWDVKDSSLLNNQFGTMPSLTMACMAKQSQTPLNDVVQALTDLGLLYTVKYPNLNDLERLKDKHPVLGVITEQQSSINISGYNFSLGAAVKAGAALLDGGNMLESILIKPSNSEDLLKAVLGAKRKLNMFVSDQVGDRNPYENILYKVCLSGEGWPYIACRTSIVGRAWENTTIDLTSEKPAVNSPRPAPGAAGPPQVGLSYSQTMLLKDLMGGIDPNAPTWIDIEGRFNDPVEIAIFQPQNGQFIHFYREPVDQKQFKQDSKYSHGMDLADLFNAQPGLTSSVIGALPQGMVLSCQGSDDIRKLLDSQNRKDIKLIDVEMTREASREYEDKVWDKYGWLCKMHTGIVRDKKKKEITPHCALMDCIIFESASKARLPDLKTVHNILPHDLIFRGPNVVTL

Cc1c[nH]c(C=C2C(=O)Nc3ccccc32)c1CCC(=O)O
inactive: Potency [1] | Potency [2] | Potency [3] | Potency [4]

COc1ccc(C=CC(=O)c2ccc(OC)c(OC)c2O)cc1OC
inactive: Potency [1] | Potency [2] | Potency [3] | Potency [4]

Cc1cc(O)c2c(c1)C(O)(C1OC(CO)C(O)C(O)C1O)c1cccc(O)c1C2=O (stereo not given)
inactive: Potency [1] | Potency [2] | Potency [3] | Potency [4]

C=CC[C@]12C=C(OC)C(=O)C=C1O[C@@H](c1ccc3c(c1)OCO3)[C@H]2C
inactive: Potency [1] | Potency [2] | Potency [3] | Potency [4]

NC(C(=O)O)C1ON=C(Cl)C1O (stereo not given)
inactive: Potency [1] | Potency [2] | Potency [3] | Potency [4]

COc1cc(-c2cc(=O)c3c(O)cc(O)cc3o2)ccc1O
inactive: Potency [1] | Potency [2] | Potency [3] | Potency [4]

C[C@@H]1C[C@@H]2OC(=O)[C@]3(C)[C@H]2[C@@H](OC3(C)O)[C@]2(C)C(=O)C=C[C@H]12 (stereo not given in full)
inactive: Potency [1] | Potency [2] | Potency [3] | Potency [4]

Cn1c(=O)c2nncnc2n(C)c1=O
inactive: Potency [1] | Potency [2] | Potency [3] | Potency [4]

CC(C)=CCC/C(C)=C/C(=O)O
inactive: Potency [1] | Potency [2] | Potency [3] | Potency [4]

CC(O)C(C)O (stereo not given)
inactive: Potency [1] | Potency [2] | Potency [3] | Potency [4]

COc1ccc(C(=O)OC2CC3CC[C@H](C2)N3C(C)=O)cc1OC (stereo not given in full)
inactive: Potency [1] | Potency [2] | Potency [3] | Potency [4]

CC1=C[C@H]2OC(=O)[C@@H](C)[C@H]2C[C@@H]2[C@H]1C[C@@H](O)[C@@]2(C)O
inactive: Potency [1] | Potency [2] | Potency [3] | Potency [4]

CCCCCC(C)O (stereo not given)
inactive: Potency [1] | Potency [2] | Potency [3] | Potency [4]

CC/C=C\CCOC(=O)CCCCC
inactive: Potency [1] | Potency [2] | Potency [3] | Potency [4]

C=C[C@]1(C)C=C2C(=O)C[C@H]3C(C)(C)CCC[C@]3(C(=O)O)[C@@]2(O)CC1
inactive: Potency [1] | Potency [2] | Potency [3] | Potency [4]

Cc1nc(C)c(C)nc1C
inactive: Potency [1] | Potency [2] | Potency [3] | Potency [4]

C[C@@H](O)[C@H]1O[C@]2(C)CCC[C@H]1O2
inactive: Potency [1] | Potency [2] | Potency [3] | Potency [4]

Cc1[nH]c(C=C2C(=O)Nc3ccc(S(=O)(=O)Cc4c(Cl)cccc4Cl)cc32)c(C)c1C(=O)N1CCC[C@H]1CN1CCCC1
inactive: Potency [1] | Potency [2] | Potency [3] | Potency [4]

CC/C=C\CCOC(=O)CC
inactive: Potency [1] | Potency [2] | Potency [3] | Potency [4]

CCCCCCCCCCC(C)=O
inactive: Potency [1] | Potency [2] | Potency [3] | Potency [4]

C[C@]12CCC3C(CC[C@H]4C[C@@H](O)CC[C@]34C)C1C[C@@H](O)C2=O (stereo not given in full)
inactive: Potency [1] | Potency [2] | Potency [3] | Potency [4]

C=C(C)C(O)Cc1c(OC)ccc(C(=O)/C=C/c2ccc(O)cc2)c1O (stereo not given)
inactive: Potency [1] | Potency [2] | Potency [3] | Potency [4]

Cc1c(O)c(C)c2c(c1O)C(=O)C[C@@H](c1ccccc1)O2
inactive: Potency [1] | Potency [2] | Potency [3] | Potency [4]

CC1(C)C=Cc2c(c3c(c4c(=O)c(-c5ccc(O)cc5)coc24)OC(C)(C)CC3)O1
inactive: Potency [1] | Potency [2] | Potency [3] | Potency [4]

COc1ccc(C(=O)OC2CC[C@@]3(C)C4CCC5[C@]6(O)C[C@H](O)[C@@]7(O)C(CN8CC(C)CCC8[C@@]7(C)O)[C@]6(O)C[C@@]53O[C@]24O)cc1OC (stereo not given in full)
inactive: Potency [1] | Potency [2] | Potency [3] | Potency [4]

C/C=C(/C)C(=O)OC(C)(C)[C@@H]1Cc2c(ccc3ccc(=O)oc23)O1
inactive: Potency [1] | Potency [2] | Potency [3] | Potency [4]

O=c1ccc2ccc(O[C@@H]3O[C@H](CO[C@@H]4OC[C@](O)(CO)[C@H]4O)[C@@H](O)[C@H](O)[C@H]3O)cc2o1
inactive: Potency [1] | Potency [2] | Potency [3] | Potency [4]

CS[C@H]1SC[C@@H]2C(=O)N(C)[C@H](C(C)C)C(=O)OC[C@H](NC(=O)c3cnc4ccccc4n3)C(=O)N[C@H](C)C(=O)N(C)[C@@H]1C(=O)N(C)[C@H](C(C)C)C(=O)OC[C@H](NC(=O)c1cnc3ccccc3n1)C(=O)N[C@H](C)C(=O)N2C
active: Potency [1] 61.1 nM | Potency [2] 10.9 nM | Potency [3] 6.1 nM | Potency [4] 17.2 nM

COc1cc(OC)cc(-c2ccc3ncc4ccc(=O)n(-c5ccc(N6CCNCC6)c(C(F)(F)F)c5)c4c3c2)c1
active: Potency [1] 10900 nM | Potency [2] 6850 nM | Potency [3] 1930 nM | Potency [4] 3060 nM

C/C(=C\COc1ccc2ccc(=O)oc2c1)CC[C@@H](O)C(C)(C)O
inactive: Potency [1] | Potency [2] | Potency [3] | Potency [4]

COc1cc2c(c(OC)c1OC)-c1c(cc3c(c1OC)OCO3)[C@@H](OC(C)=O)[C@H](C)[C@H](C)C2
inactive: Potency [1] | Potency [2] | Potency [3] | Potency [4]

C=C(C)[C@@H]1CCC2(C(=O)O)CC[C@]3(C)[C@H](CC[C@@H]4[C@@]5(C)CCC(=O)C(C)(C)[C@@H]5CC[C@]43C)[C@@H]12 (stereo not given in full)
inactive: Potency [1] | Potency [2] | Potency [3] | Potency [4]

COC(=O)CC(C)CCC=C(C)C (stereo not given)
inactive: Potency [1] | Potency [2] | Potency [3] | Potency [4]

COC(=O)[C@@H]1CC2=CC(=O)CC[C@]2(C)[C@@]23O[C@@H]2C[C@@]2(C)[C@H](CC[C@@]24CCC(=O)O4)[C@@H]13
inactive: Potency [1] | Potency [2] | Potency [3] | Potency [4]

C/C=C(/C)C(=O)OC1Cc2c(ccc3ccc(=O)oc23)OC1(C)C (stereo not given)
inactive: Potency [1] | Potency [2] | Potency [3] | Potency [4]

O=CC(O)C1OC(=O)C(O)C1O (stereo not given)
inactive: Potency [1] | Potency [2] | Potency [3] | Potency [4]

C=C1CC/C=C(\C)CC[C@@H]2[C@@H]1CC2(C)C
inactive: Potency [1] | Potency [2] | Potency [3] | Potency [4]

N#CC(=C(O)c1ccc(Cl)cc1Cl)c1nc2cc(Cl)ccc2c(=O)[nH]1
inactive: Potency [1] | Potency [2] | Potency [3] | Potency [4]

O=C(O)c1ccco1
inactive: Potency [1] | Potency [2] | Potency [3] | Potency [4]

CC1(C)CCC[C@]2(C)[C@H]3Cc4cc(O)ccc4O[C@]3(C)CC[C@@H]12
inactive: Potency [1] | Potency [2] | Potency [3] | Potency [4]

Cc1cc(=O)c2c(O)c3c(O)cc(O)c4c5c(O)cc(O)c6c(O)c7c(=O)cc(C)c8c1c2c(c34)c(c65)c78
inactive: Potency [1] | Potency [2] | Potency [3] | Potency [4]

NC1=NCCCC1
inactive: Potency [1] | Potency [2] | Potency [3] | Potency [4]

C[C@@H]1NC(=O)N[C@@H]1CCCCCC(=O)O
inactive: Potency [1] | Potency [2] | Potency [3] | Potency [4]

Cc1cnnc2ccccc12
inactive: Potency [1] | Potency [2] | Potency [3] | Potency [4]

O=C(O)c1cccc(C(=O)O)n1
inactive: Potency [1] | Potency [2] | Potency [3] | Potency [4]

COc1ccc2c(c1)CC1c3c(cc4c(c3-2)OCO4)CC[N+]1(C)[O-] (stereo not given)
inactive: Potency [1] | Potency [2] | Potency [3] | Potency [4]

O=C1O/C(=C\c2ccc(O)cc2)C(O)=C1c1ccc(O)cc1
inactive: Potency [1] | Potency [2] | Potency [3] | Potency [4]

CC(C)=CCC/C(C)=C/CC/C(C)=C/CCC1(C)CCc2cc(O)ccc2O1 (stereo not given)
inactive: Potency [1] | Potency [2] | Potency [3] | Potency [4]

CCN1C[C@@]2(COC)CCC(OC)[C@]34C5C[C@]6(O)[C@@H](OC)C[C@](OC(C)=O)(C([C@H](OC)C23)[C@H]14)C5[C@H]6OC(=O)c1ccc(OC)cc1 (stereo not given in full)
inactive: Potency [1] | Potency [2] | Potency [3] | Potency [4]

COc1c2c(c(OC)c3c1c(=O)c1ccccc1n3C)OCO2
inactive: Potency [1] | Potency [2] | Potency [3] | Potency [4]

CC[C@H](C)/C=C(C)/C=C/C(=O)Cc1cc(O)c(C)c(O)c1C=O
inactive: Potency [1] | Potency [2] | Potency [3] | Potency [4]

C[N+]1([O-])[C@@H]2Cc3cc4c(cc3[C@@H]1Cc1cc3c(cc12)OCO3)OCO4 (stereo not given in full)
inactive: Potency [1] | Potency [2] | Potency [3] | Potency [4]

O=C(O)CCCCCCCCCC(=O)O
inactive: Potency [1] | Potency [2] | Potency [3] | Potency [4]

CCCCC/C=C\C[C@@H]1O[C@H]1/C=C/C(O)C/C=C\CCCC(=O)O (stereo not given in full)
inactive: activity change, negative = inhibition [1] -3.16% [at 0.757 µM] | activity change, negative = reduced viability [2] 11.9% [at 0.757 µM] | activity change, negative = lower viability [3] 4.17% [at 0.757 µM] | activity change, negative = inhibition [4] 7.04% [at 0.757 µM]

CC1(C)O[C@H]2C[C@@H]3[C@H]4CCC5=CC(=O)C=C[C@]5(C)[C@@]4(F)[C@@H](O)C[C@]3(C)[C@]2(C(=O)CO)O1
inactive: Potency [1] | Potency [2] | Potency [3] | Potency [4]

C=C(C)[C@@H]1CC[C@]2(C(=O)O)CC[C@]3(C)C(CCC4[C@@]5(C)CC[C@H](O)C(C)(C)C5CC[C@]43C)C12 (stereo not given in full)
inactive: Potency [1] | Potency [2] | Potency [3] | Potency [4]

CCCCCCCCCCCCCC
inactive: Potency [1] | Potency [2] | Potency [3] | Potency [4]

COC1=C(C)C(O)=C(C(=O)/C=C/c2ccccc2)C(=O)C1(C)C
inactive: Potency [1] | Potency [2] | Potency [3] | Potency [4]

CCOC(=O)CC(C)C
inactive: Potency [1] | Potency [2] | Potency [3] | Potency [4]

CCCCC/C=C/CC(=O)OC
inactive: Potency [1] | Potency [2] | Potency [3] | Potency [4]
